Laboratory results from PubChem BioAssay (NCI).
This is part of a sample that, as a whole, favours compounds with a hit. Of some 83,000 tested, about 20% had one in any assay.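 In brief: 96-well plates, 48 h treatment, single concentration, percent growth endpoint.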 Activity calls are given as the source filed them.

tested on: MDA-MB-435 melanoma; assay: NCI-60 one-dose screen, 48 h (100 = growth as untreated, 0 = no growth, -100 = all killed); conditions: 10 µM unless noted
Method: Growth inhibition of the MDA-MB-435 human Melanoma tumor cell line is measured as a screen for anti-cancer activity. Cells are grown in 96 well plates and exposed to the test compound for 48 hours. Compounds are tested at a single concentration, which is 10^-5 M for most compounds. The reported endpoint is percent growth (GI% or GIPRCNT), where numbers from 0 - 100% represent growth inhibition, and numbers from -100% - 0 represent cell death. For example, a value of 40 represents 60% growth inhibition. A value of 0 means no net growth occurred over the course of the experiment. A value of -40 indicates 40% of cells at the beginning of the experiment died by the end of the experiment. A value of -100 means all cells are dead at the end of the experiment.
NCI-60 Human Tumor Cell Lines Screen was performed using the standard one-dose NCI protocol, which is described in more detail at https://dtp.cancer.gov/discovery_development/nci-60/default.htm.
Compounds with GIPRCNT values below 10 were considered active. Activity score was based on GIPRCNT using the following formula: […]
Score is 0 for GIPRCNT values of 100 or above, 50 for GIPRCNT values of 0, and 100 for GIPRCNT values of -100.

| SMILES | growth |
| --- | --- |
| CCCCC1CCc2cccc3c(SCC(=O)N(C)c4ccc(Cl)cc4)cc[n+]1c23 (stereo not given) | 103% (inactive) |
| O=C(Nc1ccc(Cl)cc1)N1CCN(c2ccc3nncn3n2)CC1 | -81.4% (active) |
| COc1ccc(-c2nc(N3CCN(C(=O)C4CCCCC4)CC3)c3c4c(sc3n2)CCCC4)cc1 | -54.1% (active) |
| O=C(/C=C/c1ccccc1)c1ccc(Nc2nc(NCCO)nc(Nc3ccc(Cl)cc3)n2)cc1 | 77.2% (inactive) |
| O=C(Nc1ccc(N2CCNCC2)cc1)c1[nH]ncc1Nc1cc(Oc2ccccc2)ncn1 | 35.8% (inactive) |
| Cc1cc(OC(=O)c2ccc([N+](=O)[O-])cc2)nc2[nH]c(=O)sc12 | 108% (inactive) |
| O=C1C(Cl)=C(NCc2ccco2)C(=O)c2ccccc21 | -38.4% (active) |
| CCOC(=O)CSc1c(-c2ccccc2)c2cc(Cl)ccc2[nH]c1=O | 99.8% (inactive) |
| Nc1ccc(-c2ccc(-c3ccccc3N)c3[nH]c4ccccc4c23)cc1 | -58.9% (active) |
| O=c1[nH]nnc2c1ncn2C1OC(CO)C(O)C1O (stereo not given) | 76.5% (inactive) |
| O=C(Nc1ccc(I)cc1F)c1cc(Cl)ccc1O | -2.93% (active) |
| CN(C)CCNc1cc(-c2ccccc2)nc2ccccc12 | -55.1% (active) |
| CCn1c(-c2nonc2Nc2ccc(OC)cc2)nc2ccccc21 | 96.8% (inactive) |
| O=C(CCc1nnc2sc(COc3ccccc3)nn12)c1nc2ncccc2[nH]1 | 101% (inactive) |
| Cc1c(-c2noc(-c3ccc([N+](=O)[O-])cc3)n2)no[n+]1[O-] | 106% (inactive) |
| O=C1c2cc(Br)ccc2Oc2cc([N+](=O)[O-])ccc2N1c1ccc(I)cc1F | 102% (inactive) |
| COc1ccc(CSc2nnc(SCC(=O)Nc3ccc(Cl)cc3)s2)cc1 | 67.2% (inactive) |
| O=C1Nc2ccccc2/C1=C/c1cccs1 | 104% (inactive) |
| CN=c1ccc2nc3ccc(N)cc3sc-2c1 | -62.6% (active) |
| O=C(CSc1nc2ccccc2c(=O)n1-c1ccccc1)Nc1ccc(C(=O)/C=C/c2ccc(Cl)cc2)cc1 | 103% (inactive) |

| SMILES | growth |
| --- | --- |
| Cc1[nH]c2ccccc2c(=O)c1CC=C(Cl)Cl | 47.5% (inactive) |
| O=C(Nc1ccc(N2CCNCC2)cc1)c1[nH]ncc1Nc1ncnc2sc3c(c12)CCC3 | -94.4% (active) |
| O=C(/C=C/c1cccc(Cl)c1)OCc1ccc2cc1OCC#C/C=C\C#CCO2 | 106% (inactive) |
| Cn1c2c(c(=O)[nH]c1=O)NC1=C(C(=O)c3ccccc31)C1(C=C(O)c3ccccc31)N2 (stereo not given) | 117% (inactive) |
| COc1ccc(-c2nnc(COc3ccc(C(=O)/C=C/c4ccco4)cc3)o2)cc1 | 10.9% (inactive) |
| CC1=C(C(=O)OCC2CCN(C(=O)OC(C)(C)C)CC2)[C@@H](c2cccc(C#N)c2)C2=C(CC(C)(C)CC2=O)N1 | 41.4% (inactive) |
| CNC(=O)c1cc(Oc2ccc(CC(=O)Nc3cc(C(C)(C)C)cn3C)cc2)ccn1 | 66.2% (inactive) |
| O=C(NN1C(=O)CSC1c1ccc(Cl)cc1)c1[nH]c2ccc(F)cc2c1-c1ccccc1 (stereo not given) | 44.9% (inactive) |
| O=C(Nc1ccc(Cl)cc1F)c1cc(I)ccc1O | 18.5% (inactive) |
| Cn1nc(C(C)(C)C)cc1NC(=O)Cc1ccc(/C=C2\C(=O)Nc3ccccc32)cc1 | 56% (inactive) |
| Nc1nc(Nc2cccc(F)c2)nc2ccccc12 | 18.6% (inactive) |
| Brc1ccc(Oc2ccc(Nc3ncnc4onc(-c5ccccc5)c34)cc2)cc1 | 99.9% (inactive) |
| Cn1nc(C(F)(F)F)c(-c2ccc(Cl)c(C(F)(F)F)c2)c1-c1ccc(OCc2ccc(Cl)cc2)cc1O | 24.7% (inactive) |
| O=C(N/N=C/c1ccccc1Cl)C(=O)Nc1cccc(C(F)(F)F)c1 | 98.4% (inactive) |
| Clc1ncccc1Nc1ccc2nnc(-c3ccncc3)n2n1 | 102% (inactive) |
| O=C(CN1C=NC2C(N3CCOCC3)=NC=NC21)c1cccc2ccccc12 (stereo not given) | 99.3% (inactive) |
| O=C(Nc1ccc(Cl)cc1F)c1cc(Br)ccc1O | 0.322% (active) |
| CCCCCCc1cc2cc(-c3csc(/C=C/c4ccccc4)n3)c(=O)oc2cc1O | -72.2% (active) |
| O=C1NC(=O)C(=Cc2cn(Cc3cn(Cc4ccc(Cl)cc4Cl)nn3)c3ccccc23)C(=O)N1 | 94.9% (inactive) |
| Cc1ccccc1CNC(=O)C1CN(c2ccc(Cl)cc2)N(c2ccc(Cl)cc2)C1=O (stereo not given) | 35.9% (inactive) |
